In the library only some 28% were active in any assay of this set; here they are far more common.
CYP2C9 activ: increases human cytochrome P450 2C9 activity | P11712 | recombinant CYP2C9, luciferin-H conversion, luminescence; hits give high values; factor 1 = untreated enzyme, 0 = blocked | activation factor at 5 µM | 96,000 compounds, 1.4% hits;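 active = activation factor of 2 or more for CYP2C9 at a 5 µM dose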;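 note: 0 = sulfaphenazole-blocked wells and 1 = vehicle-only wells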
CYP2C19 activ: increases human CYP2C19 enzyme activity. 96,000 tested, under 10 active. P33261. AID 1025. recombinant CYP2C19, luciferin-H EGE luminescence; hits give high values; 0 = fully inhibited enzyme, 1 = untreated enzyme. activation factor at 5 µM;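 active = activation factor of at least 2 at 5 µM in the primary screen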;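 note: 0 = wells with 2.5 mM tranylcypromine and 1 = vehicle-only wells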
Target sequence (P33261 whole entry, looked up): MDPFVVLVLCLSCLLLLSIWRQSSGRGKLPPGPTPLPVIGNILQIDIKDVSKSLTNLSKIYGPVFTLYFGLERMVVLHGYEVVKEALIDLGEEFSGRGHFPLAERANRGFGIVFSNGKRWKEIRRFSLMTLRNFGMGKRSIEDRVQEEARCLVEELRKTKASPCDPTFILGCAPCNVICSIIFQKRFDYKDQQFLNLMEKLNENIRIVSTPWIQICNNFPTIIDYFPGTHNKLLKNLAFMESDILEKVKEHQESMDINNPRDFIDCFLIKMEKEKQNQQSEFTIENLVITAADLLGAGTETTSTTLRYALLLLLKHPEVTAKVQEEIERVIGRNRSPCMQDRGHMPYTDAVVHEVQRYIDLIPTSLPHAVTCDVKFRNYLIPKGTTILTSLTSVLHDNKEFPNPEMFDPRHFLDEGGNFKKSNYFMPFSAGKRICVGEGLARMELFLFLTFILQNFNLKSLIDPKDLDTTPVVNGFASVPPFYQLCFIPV
CD11b adhes inh: CD11b/CD18-fibrinogen binding inhibition; P05107+P11215; K562 CD11b/CD18 adhesion to fibrinogen, ATPlite luminescence; Mn2+ added to activate the integrin; inhibition, % at 10 µM; 93,000 compounds, 0.54% hits;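 active = primary inhibition of 50% or more at 10 µM, then 40% or more on retest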
CYP2C19 inh: inhibitors of human CYP2C19 | P33261 | 96,000 compounds, 21% hits | inhibition, % at 5 µM | AID 778 | CYP2C19 Supersomes, luciferin-H EGE luminescence, 30 min;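 active = CYP2C19 inhibition above a set limit at 5 µM in the primary screen, cut at about 50% in these data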;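 note: plate controls were negative control wells for no effect and 2.5 mM tranylcypromine positive control for full effect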
CD11b adhes enh: increases human CD11b/CD18 adhesion to fibrinogen. P05107+P11215. K562 CD11b/CD18 adhesion to fibrinogen, ATPlite luminescence. activation, % at 10 µM. 93,000 compounds, 0.07% hits;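 active = 10 µM primary screen giving 50% or more activity, confirmed by 40% or more on retest at that dose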
CYP2C9 inhib: blocks human cytochrome P450 2C9; 96,000 compounds, 20% hits; AID 777; P11712; inhibition, % at 5 µM; CYP2C9 Supersomes, luciferin-H conversion, luminescence;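 active = blocking of liver enzyme CYP2C9 beyond about 50% at 5 µM, limit read from the data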
Starred values were filed as active, the others as inactive; . = no result given.

SMILES | CYP2C9 activ | CYP2C19 activ | CD11b adhes inh | CYP2C19 inh | CD11b adhes enh | CYP2C9 inhib
c1ccc(CSc2nnc(-c3c[nH]c4ccccc34)o2)cc1 | 1 | 1.1 | 5.4 | -10.1 | 3.4 | 0.3
CCCn1nc2cc(C(=O)NCc3ccc(C)cc3)ccc2c1OC | 0.9 | 1 | . | 2.6 | . | 7.0
COc1ccc(CCn2nnnc2C(C(C)C)N2CCN(c3ncccn3)CC2)cc1OC (stereo not given) | 0.3 | 0.8 | -10.9 | 23.0 | 1.4 | 71.7*
COCCn1c(SCC(=O)N2CCC(C)CC2)nc2ccccc2c1=O | 0.6 | 0.6 | 5.4 | 44.1 | 1.6 | 39.2
CC(C)=C1C2CCC1C1C(=O)N(c3nc(-c4ccccc4)c(C)s3)C(=O)C21 (stereo not given) | . | . | 12.8 | . | -0.6 | .
O=C1CC(NCc2ccncc2)C(=O)N1c1ccccc1 (stereo not given) | 0.1 | 0.1 | -32.1 | 93.5* | -4.0 | 90.9*
COCc1cc(=O)[nH]c(/N=C(\N)Nc2ccc(C)cc2)n1 | 0.7 | 0.9 | -16.4 | 10.9 | 1.1 | 33.7
O=C(CSc1nc2cc3ccccc3cc2[nH]1)Nc1ccc(F)cc1 | 0.3 | 0.6 | -15.0 | 37.1 | 3.2 | 68.6*
Cc1ccc(S(=O)(=O)N(CC(=O)NCCC2=CCCCC2)Cc2ccccc2F)cc1 | 0.5 | 0.8 | . | 21.6 | . | 51.7*
CC(C)Cn1cnc2c(c1=O)c1nc3ccccc3nc1n2Cc1ccc2c(c1)OCO2 | 0.5 | 1 | 29.5 | -1.7 | 5.9 | 50.5*
Cc1nc(N2CCN(Cc3ccccc3)CC2)[nH]c(=O)c1C | 1 | 1.1 | -0.4 | -10.4 | -2.2 | -2.4
Cc1cc2ncn(/N=C/c3cc(Br)ccc3O)c2cc1C | 0.4 | 0.7 | 3.9 | 31.4 | 17.0 | 61.1*
CS(=O)(=O)N(CCc1ccccc1)CC(=O)NCc1cccnc1 | 0.6 | 0.1 | -15.6 | 93.4* | -0.7 | 36.0
CC(=O)C1=C(C)NC(SCC(=O)c2ccc(C)cc2)=C(C#N)C1c1ccco1 (stereo not given) | 0 | 0 | . | 99.0* | . | 96.0*
O=C(NCCc1c[nH]c2ccccc12)c1ccc(S(=O)(=O)NCc2ccco2)cc1 | 0.2 | 0.2 | 13.8 | 83.5* | 2.0 | 83.5*
Cc1ccc(N2CCN(C3=NC(=O)/C(=C\c4cn[nH]c4-c4ccccc4)S3)CC2)cc1 | . | . | 5.3 | . | 26.0 | .
Cc1ccc(N(CC(=O)NCc2ccncc2)S(C)(=O)=O)cc1Cl | 0.1 | 0 | 6.0 | 98.7* | -3.7 | 88.9*
CC(C)NC(=O)CSc1nnc(C2CC2)n1-c1ccccc1 | 1 | 1 | 0.7 | 1.2 | -2.5 | 1.8
O=C(CSc1nc2ccccc2o1)NCc1ccco1 | 1 | 0.3 | 0.0 | 71.7* | -4.2 | -0.5
COC(=O)C1=C(N)Oc2cc(C)n(Cc3ccco3)c(=O)c2C1c1cccc(Cl)c1 (stereo not given) | 0.4 | 0.7 | 27.1 | 34.5 | -0.4 | 55.5*
O=C(CN1C(=O)c2ccccc2S1(=O)=O)NCCSC1CCCCC1 | 0.8 | 0.9 | 2.5 | 10.6 | 0.1 | 23.5
CCCCn1c(-c2ccccc2)cnc1SCC(=O)NCCc1ccc(OC)c(OC)c1 | 0.1 | 0 | -6.1 | 95.5* | -3.8 | 89.6*
C=CCn1c(Cc2cccs2)nnc1SCC(=O)NCc1ccco1 | 0.3 | 0.7 | -5.5 | 32.4 | -4.8 | 65.0*
CCNc1ccc(C(=O)OCC)cc1NC(=O)c1cccc(N(C)C)c1 | 0.5 | 0.7 | 18.2 | 28.0 | -0.5 | 50.5*
CC(=O)Nc1cccc(NC(=O)CSc2nc(C)c(C)c(C)c2C#N)c1 | 0.8 | 0.3 | 0.0 | 67.4* | 1.1 | 18.9
SMILES | CYP2C9 activ | CYP2C19 activ | CD11b adhes inh | CYP2C19 inh | CD11b adhes enh | CYP2C9 inhib
CCOC(=O)c1[nH]c2c(c1C)C(=O)CC(c1ccc(F)cc1)C2 (stereo not given) | 0.1 | 0.9 | 1.1 | 14.8 | 13.6 | 88.1*
COc1ccc(S(=O)(=O)Nc2ccc(Cl)cn2)c(C)c1C | 0.5 | 0.6 | -40.6 | 38.6 | 2.8 | 53.3*
Cc1ccc(S(=O)(=O)N(CC(=O)NCc2ccco2)Cc2ccc(F)cc2)cc1 | 0.4 | 0.7 | -6.8 | 33.6 | -0.9 | 57.9*
CCn1c(SCC(=O)Nc2sc3c(c2C(N)=O)CCC(C)C3)nnc1-c1ccco1 (stereo not given) | 0.6 | 0.8 | . | 21.8 | . | 40.8
CC(C)N(Cc1nc(-c2ccccc2)no1)C(=O)c1ccc(Cl)cc1 | 0.2 | 0.2 | 7.6 | 78.7* | 3.2 | 79.5*
COC(=O)c1cc2ccccc2c(-c2c(OC)c(C(=O)OC)cc3ccccc23)c1OC | 0.2 | 0.5 | . | 54.0* | . | 81.1*
Cc1cccc(Nc2nnc(SCC3CCCCO3)s2)c1 (stereo not given) | . | . | 10.4 | . | 6.6 | .
CN1CCN(c2ccc(S(=O)(=O)N3CCCCC3)cc2NC(=O)Cc2ccc(Cl)cc2)CC1 | . | . | -10.6 | . | 1.0 | .
Brc1cc2c(cc1Cn1c(-c3cncs3)nc3ccccc31)OCO2 | 1.1 | 1 | 4.5 | 2.0 | -1.2 | -7.6
Cc1noc2ncnc(Sc3ccc(Cl)cc3)c12 | 0.9 | 0.2 | 23.3 | 79.2* | -0.8 | 9.7
CCC(C)NS(=O)(=O)c1ccc(OC)c(Cl)c1Cl (stereo not given) | 1.4 | 0.3 | 12.8 | 69.6* | -2.8 | -36.5
CN(C)C(=O)NC(O)C(Cl)Cl (stereo not given) | 1 | 1 | -8.2 | -1.0 | -2.9 | -3.9
CCOc1cccc(C(=O)N2CCCCC2c2cccnc2)c1 (stereo not given) | 2.1* | 0.6 | 7.1 | 42.9 | 3.7 | -107.6
O=C(NCc1cccs1)C1CCC(=O)N1C1CCCCC1 (stereo not given) | 1 | 0.9 | . | 12.4 | . | -2.7
CCC(=O)N(CCCN(C)C)c1nc(-c2cc(OC)ccc2OC)cs1 | 0.9 | 0.8 | -51.0 | 24.8 | 4.3 | 13.5
O=C(NCCOC(=O)c1ccc(Cl)cc1)c1cccnc1 | 0.8 | 0.8 | -31.3 | 22.7 | -4.1 | 19.1
Cc1n[nH]c(=O)n1-c1cccc(C(F)(F)F)c1 | 1 | 1.1 | . | -6.6 | . | 1.3
O=S(=O)(c1cccc(S(=O)(=O)N2CCCC2)c1)c1cccc(S(=O)(=O)N2CCCC2)c1 | 0.6 | 0.5 | -5.2 | 46.5 | 5.0 | 37.9
CCN1C(=O)/C(=C\c2cccs2)C(C(=O)OC)=C1C | 0.5 | 0.9 | -0.7 | 13.5 | 0.6 | 51.3*
CS(=O)(=O)N(CC(=O)N1CCN(c2ccccc2F)CC1)c1cc(C(F)(F)F)ccc1Cl | 1.8 | 0.7 | -5.0 | 28.6 | -3.8 | -76.4
CCOc1ccc(S(=O)(=O)N2CCc3ccccc3C2)cc1 | 1.2 | 0.7 | 6.0 | 33.5 | -2.0 | -20.1
CC1CN(C(=O)Cn2c(C(F)(F)F)nc3ccccc32)CC(C)O1 (stereo not given) | 1 | 1 | 6.1 | -0.6 | -1.8 | 2.6
COc1ccccc1N1CCN(C(=O)CSc2nnc3n2C(C)(C)Cc2ccccc2-3)CC1 | 0.6 | 0.1 | 23.6 | 92.2* | -4.1 | 38.5
Clc1ccc2nc(CN3CCCc4ccccc43)cn2c1 | 0.1 | 0.1 | . | 87.8* | . | 92.7*
COc1ccc(S(=O)(=O)Nc2cc(C)ccn2)cc1 | 1.1 | 0.7 | -3.3 | 34.2 | -1.5 | -12.7
CCOc1cc(S(=O)(=O)Nc2ccc(CC)cc2)ccc1Cl | 0.2 | 0.5 | 76.5 | 46.1 | -4.4 | 80.1*
